# NIH3T3 tox: kills NIH 3T3 cells; Potency, µM (doses to about 96.7 µM), most hits filed as inhibitors; NIH 3T3 viability, CellTiter-Glo ATP luminescence, 48-72 h; 94,000 compounds, 4.3% hits; note: nearly all actives have a fitted effect of over 55% in size
#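 Luminescent ATP readout (CellTiter-Glo, 10 min RT) after 48 or 72 hr compound exposure of NIH 3T3 cells seeded at 400 cells/well in 1536-well format; quantitative HTS.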
# hNpr1 antagonist: human Npr1 receptor antagonism; 76,000 compounds, 1.6% hits; HEK293 hNpr1 GloSensor cGMP, ANP-stimulated luminescence; P16066; Potency, µM (titrated, usually from 46.3 µM), hits mostly inhibitors; AID 1347048; calls by dose curve; note: nearly all actives have a fitted effect of over 60% in size
# Target sequence (P16066 whole entry, looked up): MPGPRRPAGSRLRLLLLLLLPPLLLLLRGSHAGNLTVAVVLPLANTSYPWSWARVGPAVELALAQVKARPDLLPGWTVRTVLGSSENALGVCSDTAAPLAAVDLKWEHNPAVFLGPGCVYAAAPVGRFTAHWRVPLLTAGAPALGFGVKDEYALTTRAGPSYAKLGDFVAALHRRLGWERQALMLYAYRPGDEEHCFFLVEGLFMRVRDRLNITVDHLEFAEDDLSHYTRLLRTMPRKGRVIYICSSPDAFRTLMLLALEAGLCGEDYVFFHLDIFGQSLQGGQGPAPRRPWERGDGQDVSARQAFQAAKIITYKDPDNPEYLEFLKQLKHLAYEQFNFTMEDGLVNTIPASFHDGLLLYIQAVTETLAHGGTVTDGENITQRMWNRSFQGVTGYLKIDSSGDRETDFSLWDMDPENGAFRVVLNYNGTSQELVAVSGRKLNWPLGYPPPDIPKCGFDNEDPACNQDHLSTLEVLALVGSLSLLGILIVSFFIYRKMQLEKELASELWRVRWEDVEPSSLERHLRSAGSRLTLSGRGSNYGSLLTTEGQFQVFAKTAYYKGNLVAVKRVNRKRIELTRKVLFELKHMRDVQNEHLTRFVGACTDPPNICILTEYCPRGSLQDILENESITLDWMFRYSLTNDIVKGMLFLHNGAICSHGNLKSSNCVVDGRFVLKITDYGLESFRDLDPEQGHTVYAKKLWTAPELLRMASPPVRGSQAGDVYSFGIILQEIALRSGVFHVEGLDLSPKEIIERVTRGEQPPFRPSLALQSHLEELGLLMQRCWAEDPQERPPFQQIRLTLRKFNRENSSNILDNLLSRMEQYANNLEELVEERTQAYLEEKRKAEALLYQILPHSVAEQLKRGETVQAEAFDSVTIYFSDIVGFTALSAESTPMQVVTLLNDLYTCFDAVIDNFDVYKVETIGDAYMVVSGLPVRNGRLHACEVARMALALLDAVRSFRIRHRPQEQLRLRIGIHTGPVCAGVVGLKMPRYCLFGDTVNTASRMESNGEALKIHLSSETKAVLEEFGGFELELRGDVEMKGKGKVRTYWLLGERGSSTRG
#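 Compound pre-incubated 30 min at room temperature on GloSensor-loaded HEK293 cells stably carrying hNpr1 and the pGS-40F cGMP biosensor. Stimulation uses hNppA at 0.1 nM final; luminescence is taken at baseline and 20 min post-agonist.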
# HEK293 tox: cytotoxic compounds in HEK 293 cells. HEK 293 viability, ATP luminescence (CellTiter-Glo), 48-72 h. Potency, µM (top dose mostly 115 µM), most hits filed as inhibitors. 94,000 compounds, 6.6% hits; note: nearly all actives have a fitted effect of over 60% in size
#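 qHTS cytotoxicity; HEK 293, 250 cells/well; compound pinned; 48 or 72 hr, 37 degree Celsius, 5% CO2, 95% humidity; CellTiter-Glo, 10 min RT; luminescence (ATP).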
# FLuc inh: inhibitors of firefly (Photinus pyralis) luciferase. purified P. pyralis luciferase, luminescence, biochemical. Potency, µM (doses to about 115 µM), most hits filed as inhibitors. 76,000 compounds, 2.5% hits. AID 1347043; note: nearly all actives have a fitted effect of over 65% in size
#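 Purified 10nM P. pyralis luciferase with 10uM D-luciferin and 10uM ATP in 50mM Tris acetate pH 7.5, 10mM Mg acetate, 0.01% Tween-20, 0.05% BSA. qHTS titration; luminescence read by CCD imager.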
# A number is an active result; - = inactive; ? = inconclusive; . = no result given. In the library only some 11% were active in any assay of this set; here they are far more common. Unless noted, calls come from the whole dose curve; as a rule, active = well fitted curve in the direction sought with a large enough effect; inconclusive = small, poorly fitted or top-dose-only effect, or another doubt; inactive = no such curve, though single readings can be large; an effect the other way counts as inactive or inconclusive.
SMILES,NIH3T3 tox,hNpr1 antagonist,HEK293 tox,FLuc inh
COc1ccccc1-c1ccc2ncc(Nc3ccc(CCO)cc3)n2n1,?,-,?,?
COCCC(=O)N1CCC2(CC1)CC(CCOc1ccncc1)CCO2 (centres undefined),-,.,?,.
CN1CCN(c2cc(=O)c3ccnc(-c4cccc(F)c4)c3o2)CC1,35µM,-,-,-
COc1ccc(C(=O)N[C@@H]2CN(Cc3ccccc3)C[C@H]2CN(C)C)cc1,?,.,5.62µM,.
Cc1ccc(NC(=O)CC2CCCN(c3cnn(CC4CC4)c(=O)c3)C2)cc1 (centres undefined),?,-,-,-
O=C(N[C@@H]1CN(Cc2ccc(Cl)c(F)c2)C[C@H]1CO)C1CCC1,-,-,?,-
CCCC(=O)Nc1ccccc1-c1cccc(NC(C)=O)c1,-,-,-,-
O=C(c1ccc(Cl)cc1)N1CCOCC2(CN(Cc3ccccc3)C2)C1,3.16µM,-,-,-
Cc1cc2nc3n(c(=O)c2n1CC(=O)N1CCCc2ccccc21)CCCC3,-,-,-,-
O=C(c1nn(CC2CC2)c2c1CNCC2)N1CCC(Cc2ccccc2)CC1,39.8µM,.,?,.
O=C(NC1CCN(c2ccc3nnc(-c4ccccc4)n3n2)C1)c1ccc(F)cc1 (centres undefined),-,.,-,.
O=C(NCc1cccnc1)c1nc(-c2ccccc2)cc2[nH]ccc12,?,-,89.1µM,-
Clc1ccc(-c2cnc([C@@H]3COCCN3Cc3ccccc3)[nH]2)s1,79µM,?,100µM,-
O=C1NC(=NC2CCCCC2)C2(CCN(CC3CCCCC3)CC2)N1c1cc(F)cc(F)c1,-,.,-,.
COc1ccc(C(=O)N2CCOCC3(CN(Cc4ccccc4)C3)C2)cc1,?,-,10µM,-
CCNC(=O)N(C1CC1)C1CCOC2(CCN(C(=O)c3ccc(OC)nc3)CC2)C1 (centres undefined),?,.,-,.
Cc1c(CN2CC(Oc3ccccc3C(=O)NCc3ccccc3)C2)cnn1C,-,-,?,-
Cc1noc(-c2cccc(OC3CN(C(=O)Nc4ccccc4)C3)c2)n1,?,-,?,-
Cc1ccc2c(C)c(C(=O)N3CC[C@H](O)[C@@H](O)C3)oc2c1,-,-,-,-
Cc1nc(N2CCC(C(=O)NCc3ccccc3Cl)CC2)cc(C(F)(F)F)n1,?,?,?,-
Cc1cc(-c2cc3c(cn2)CN(Cc2c[nH]c4ccccc24)CCN3)ccn1,?,-,112µM,?
COCC(=O)N1CCCC1C(=O)N1CCC2(CC1)CC(=O)Nc1ccccc1O2 (centres undefined),-,.,-,.
Cc1noc(C)c1-c1cc2c(cc(C)n2C)c(-c2cccc([S+](C)(=O)[O-])c2)n1,14.1µM,-,?,-
Cc1noc(C)c1C(=O)N1CC(N2C(=O)c3c(c(C)nn3-c3ccccc3)C2C(C)C)C1 (centres undefined),-,.,-,.
COc1ccc(OC)c(CN2CCCn3nc(C)c(-c4cccnc4N4CCOCC4)c32)c1,?,-,-,-
SMILES,NIH3T3 tox,hNpr1 antagonist,HEK293 tox,FLuc inh
Cc1noc(C)c1-c1cc2cc(CN(C)C)oc2c(NCc2cccnc2)n1,?,-,?,-
CC1=C[C@@H](CN)[C@H](C(C)C)C[C@H]1Cc1nc2ccc(C)cc2[nH]1,39.8µM,-,44.7µM,-
Cc1ccc(C)c(C(=O)N2CCN(C(=O)c3nnn4c3COC(c3ccccc3)C4)CC2)c1 (centres undefined),-,-,40µM,-
COc1ccc(-n2c(=O)c(C(=O)NC3CCCC3)nc3cccnc32)cc1,-,.,-,.
Cc1nn(-c2ccccc2)c2c1C(C)N(CC1CN(C(=O)Nc3ccccc3)C1)C2=O (centres undefined),-,.,-,.
COCc1ccc2c(c1)c(OC(C)(C)C(=O)NCC[S+](C)(=O)[O-])nn2Cc1ccccc1,35µM,-,-,-
Cc1nc2c(OCC(=O)c3ccccc3)cccn2c(=O)c1-c1cc(C)n(-c2ccc(Cl)cc2)n1,?,-,?,28.2µM
O=C(Nc1cccc(-n2cccn2)c1)C1CCCN1C(=O)CCn1cccn1 (centres undefined),-,-,-,-
Cc1cccc(NC(=O)N2CCC3(CCNC(=O)CC3)CC2)c1,-,.,-,.
N#Cc1cccc(-c2c(C(=O)NC3CCCCCC3)nc3sccn23)c1,-,.,-,.
CCn1nccc1C(=O)N1CC(Oc2ccccc2-c2nc(CCOC)no2)C1,-,-,-,-
COc1ccc2c(c1)CCN=C2C[C@H]1CN(C(=O)C(C)(C)C)CC[C@H]1CC(=O)O,?,-,112µM,-
COc1ccc(-c2cc(-c3ccncc3)c3cncn3c2)cc1OC,25µM,-,?,-
Cc1ccc([S+](=O)([O-])NCCNC(=O)c2ccc(-c3cncnc3)cc2)cc1,-,.,-,.
O=C(NCCN[S+](=O)([O-])c1cccc(C(F)(F)F)c1)c1ccc(-c2cccc(C(F)(F)F)c2)cc1,28µM,.,40µM,.
O=C(Nc1cnc(-c2cccc(Cl)c2)nc1)c1ccccc1F,-,-,-,1µM
COC(=O)[C@@H]1Cc2c([nH]c3ccccc23)[C@H]2C[C@@H](NCc3cccs3)C[C@@H](c3ccc(F)cc3)N21,79µM,-,?,-
COc1ccc(-c2ccnc3nc(Cc4ccc(F)cc4)nn23)cc1OC,?,-,?,-
Cc1ccc(-c2cc3c(=O)n(CCNC(=O)c4ccoc4)ccn3n2)c(C)c1,?,-,?,?
COc1cccc(CN2Cc3nc(-c4cc(Cl)ccc4OC)ccc3OCC2=O)c1,?,-,100µM,-
O=C(NCCC1=CCCCC1)C1CCN(C(=O)c2ncn3c2COC(c2ccc(F)cc2)C3)CC1 (centres undefined),-,-,-,22µM
COc1ccc(-c2cn3cc(C(=O)NCCc4ccc(Cl)cc4)nc3s2)cc1,-,.,-,.
Cc1ccc(-n2c(C3CCN(C(=O)c4ccc(Cl)cc4)CC3)n[nH]c2=O)cc1,?,-,-,-
O=C(NCCc1ccccc1)c1ccc2nc(-c3ccccn3)oc2c1,?,.,89µM,.
COc1ccc(C(=O)Nc2ccc([C@H]3OCC(=O)N(Cc4nccn4C)[C@@H]3CO)cc2)cc1,-,-,-,40µM
SMILES,NIH3T3 tox,hNpr1 antagonist,HEK293 tox,FLuc inh
Cc1noc([C@@H]2C[C@H](NC(=O)Nc3cccc(F)c3)CN2C)n1,?,-,-,-
COc1cccc(N2C(=O)NC(=NC3CCCCC3)C23CCN([S+](=O)([O-])c2cccc(OC)c2)CC3)c1,-,.,-,.
CC(C)C[C@@H]1N[C@H](C(=O)NC(C)C)Cc2cn(Cc3ccccn3)c3cccc1c23,44.7µM,-,28.2µM,-
Cc1ccc(C(=O)N2CCCC3(COc4ccccc4C(=O)N3)C2)cc1 (centres undefined),?,-,63µM,-
COc1ccc(C(=O)N[C@@H]2C=C[C@@H](c3c(C)nn(-c4ccccc4)c3C)C2)cc1,?,-,?,-
COc1ccc(CCc2nc3nccc(-c4ccc(OC)c(OC)c4)n3n2)cc1,?,-,35.5µM,?

# Bioassay records deposited in PubChem BioAssay by National Center for Advancing Translational Sciences (NCATS).
